# Bioassay records from PubChem.
# Only some compounds are listed: those with a hit (about 4.3% of all), similar ones and a draw of the others.
# KKLEB tox: reduces viability of KKLEB cystic fibrosis airway cells; KKLEB CF airway cells viability, ATPlite luminescence, overnight; active compounds read low; cells stimulated with P. aeruginosa culture filtrate; activity change (cytotoxicity), % at 5 µM; actives 0.36% (n = 360,000); AID 602141;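 active means corrected activity change at or below -50% at 5 µM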
# CF NFkB block: blocks PAF-induced NF-kB reporter in cystic fibrosis cells; AID 588850; inhibition, % at 5 µM; KKLEB NF-kB-GFP reporter, GFP fluorescence overnight; actives 0.86% (n = 360,000);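 active means at least 50% inhibition at 5 µM, scaled per plate between neutral and stimulator controls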;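 further: PAF is a Pseudomonas aeruginosa culture filtrate used as stimulus; plate controls were PAF-stimulated DMSO wells for no effect and unstimulated DMSO wells for full effect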
# HIF-2a block: blocks HIF-2a reporter activity. 786-0 RCC cells HIF-2a reporter, luciferase luminescence, overnight. inhibition, % at 18.8 µM. actives 0.72% (n = 360,000). AID 624352;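 active means inhibition of the luminescence signal of 40% or more relative to plate controls, in a single-dose primary screen at 18.75 µM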
# TRPM1 prom inh: inhibitors of MITF-driven TRPM1 promoter in melanoma cells. AID 488899. SK-MEL-5 TRPM1 promoter luciferase, 24 h. inhibition, % at 12.5 µM. actives 0.83% (n = 330,000);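 active means mean inhibition across replicates of 60% or more, whatever share of single replicates reaches that level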
# Peg3 promoter: inhibitors of Peg3 promoter; HeLa PEG-Prom luciferase reporter, luminescence, overnight; inhibition, % at 20 µM; actives 1.7% (n = 360,000); AID 588405;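 active means inhibition of at least 50% at 20 µM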
# CHOP inh: inhibitors of CHOP induction in ER stress response. actives 3.8% (n = 220,000). inhibition, % at 10 µM. AID 2732. CHO-K1 CHOP-promoter luciferase, tunicamycin-induced, 15-18 h;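 active means compounds that reduced the stress-induced luciferase reporter signal by more than about 70% of percent inhibition, limit read from the data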;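 further: 0% = tunicamycin plus vehicle and 100% = wells without tunicamycin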
# * = called active by the depositor; . = no result shown.
SMILES,KKLEB tox,CF NFkB block,HIF-2a block,TRPM1 prom inh,Peg3 promoter,CHOP inh
CC(C)C(c1nnnn1Cc1ccccc1)N1CCc2ccccc2C1 (configuration not stated),8,-2,7,6,21,76*
CCn1c2ccccc2c2cc(NC(=O)CSc3nnc(-c4ccc(OC)c(OC)c4)n3N)ccc21,9,2,7,11,19,42
NC(CO)c1csc(Nc2ccc(C(=O)c3ccccc3)cc2)n1 (configuration not stated),-11,14,-27,.,-22,.
CC(C)C1C2CCC(C2)C1N (configuration not stated),.,.,.,.,.,-12
C/C(=N\NC(=O)C1COc2ccccc2O1)c1ccccn1 (configuration not stated),-10,-4,-33,83*,51*,43
Cc1ccc(C)c(NS(=O)(=O)c2ccc3c(c2)Cc2cc(S(=O)(=O)Nc4cc(C)ccc4C)ccc2-3)c1,-15,28,5,5,8,83*
COc1ccc(C(=O)NC(=S)Nc2ccc(N3CCCC3)cc2)cc1,-12,4,-3,3,-3,4
COC(=O)c1ccc2c(c1)C(NC(C)=O)CCc1cc(OC)c(OC)c(OC)c1-2 (configuration not stated),-13,59*,23,35,-40,.
CCOc1cc(/C=C2\C(=O)N(Cc3ccc(C)cc3)C(C)=C2C(=O)OC)ccc1O,4,-11,32,8,30,48
Cc1ccccc1-n1c(SCC(=O)N/N=C/c2c(C)nn(-c3ccccc3)c2C)nc2ccccc2c1=O,19,-9,15,9,54*,34
O=C(Nc1ccc(C(=O)N2CCCCC2)cc1)[C@H]1O[C@@H](n2ccc(=O)[nH]c2=O)[C@H](O)[C@@H]1O,-18,-27,16,.,8,.
c1ccc(Cn2nnnc2C(c2cccs2)N2CCc3ccccc3C2)cc1 (configuration not stated),0,4,2,7,23,76*
CCC(C)Nc1ccc(NC(C)CC)cc1 (configuration not stated),-37,60*,19,97*,65*,.
CN(C)CC/C=C1\c2ccc(F)cc2Sc2cc(F)c(Cl)cc21,-12,12,-20,.,16,.
c1ccc(Oc2cc(-c3ccccc3)nc(-c3ccccc3)n2)cc1,19,-14,10,-9,0,6
CCc1noc(C)c1C(=O)Nc1nc(-c2ccc(Cl)cc2Cl)cs1,8,-8,0,12,29,73*
O=C(O)c1ccc(S(=O)(=O)/N=C2\C=C(Nc3ccccc3F)C(=O)c3ccccc32)cc1,-70*,102*,-14,46,104*,.
COc1ccccc1-c1noc(-c2ccncc2)n1,-4,5,-158,-37,-179,2
Oc1ccc(N=Nc2ccc3c(c2)OCO3)c2ccccc12,.,.,.,.,.,101*
Cc1ccccc1C(=O)Nc1cccc(NC(=O)c2ccc(-c3ccc(Br)cc3)o2)c1,-53*,44,-20,-8,9,39
O=S(=O)(N/N=C1/CC(c2ccccc2)Oc2ccccc21)c1ccc(Br)cc1 (configuration not stated),-47,47,-73,-2,-29,94*
O=C(CSc1nnc(-c2cccc(F)c2)o1)N1CCCC1,13,-2,-151,-43,-96,.
O=[N+]([O-])c1ccc(N/N=C/c2sc(N3CCOCC3)nc2-c2ccccc2)c(S(=O)(=O)Nc2ccc(Cl)cc2)c1,-50,34,1,72*,54*,86*
COc1ccc(/C=C2\SC(=S)N(CCC(=O)N3CCCCC3)C2=O)cc1,0,12,76*,13,50*,.
CC(OC(=O)Cn1[nH]c(=O)c2ccccc2c1=O)C(=O)c1ccccc1 (configuration not stated),0,17,-5,-1,-2,.
S=C1Cc2ccccc2N1,18,-7,22,91*,95*,107*
COC(=O)c1ccccc1NC(=O)c1cc(OC)cc(OC)c1,5,2,5,-4,-3,82*
Cc1cc(C(=O)NNC(=O)/C=C/c2ccc(F)cc2)c(C)o1,-11,-2,-10,8,11,.
CCOc1cc(/C=N/NC(N)=O)cc(Br)c1OCc1ccccc1F,3,-34,27,-5,14,68
